High-throughput results deposited in PubChem by National Center for Advancing Translational Sciences (NCATS).
BAZ2B inh – qHTS Assay for Inhibitors of BAZ2B; 4.4% of 360,000 active; AlphaScreen BAZ2B-H3K14Ac peptide displacement; Potency, µM (series often up to 114 µM), inactives show at the top dose activity change, negative = inhibition, actives largely listed as inhibitors; note: % is set by controls: 0 for no effect and ±100 for the full control effect; nearly all actives have a fitted effect of over 60% in size
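Inhibition is scored as reduced AlphaScreen emission. The BAZ2B/b-H3(5-23)K14Ac complex (50 nM each) in PBS pH 7.4, 0.01% Tween-20 meets compound (up to 110 uM) for 30 min at RT before bead addition.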
GLS inhibitor – qHTS for Inhibitors of Glutaminase (GLS). Glutaminase kidney isoform, mitochondrial (Homo sapiens), O94925. GLS enzymatic activity, qHTS titration. Potency, µM (doses to about 45.5 µM), inactives show at the highest dose activity change, negative = inhibition, most hits filed as inhibitors. 0.21% of 410,000 active. AID 624170, 2012; note: % is set by controls: 0 for no effect and ±100 for the full control effect
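Human kidney-isoform GLS in 45 mM KH2PO4 pH 8.2, 0.02% Tween-20, with compound, started with 1mM L-Glutamine (added stock). Glutamate oxidase/HRP/Amplex red coupled fluorescence read at start and after 30 min at RT.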
JMJD2A Tudor – qHTS Assay for Inhibitors of JMJD2A-Tudor Domain. Lysine-specific demethylase 4A (Homo sapiens), O75164. AlphaScreen JMJD2A-Tudor / H3K4me3 peptide binding. 4.4% of 390,000 active. AID 504339, 2011. Potency, µM (titrated, usually from 114 µM), inactives show at the top dose activity change, negative = inhibition, actives largely listed as inhibitors; note: % is set by controls: 0 for no effect and ±100 for the full control effect; nearly all actives have a fitted effect of over 50% in size
G9a inh – qHTS Assay for Inhibitors of Histone Lysine Methyltransferase G9a; Histone-lysine N-methyltransferase EHMT2 (Homo sapiens), Q96KQ7; G9a H3K9 monomethylation, AlphaScreen, 2 h; Potency, µM (titrated, usually from 102 µM), for the others: at the highest dose activity, negative = inhibition, usual class: inhibitors; 8.8% of 350,000 active; AID 504332, 2011; note: % is set by controls: 0 for no effect and ±100 for the full control effect; nearly all actives have a fitted effect of over 75% in size
Target sequence (Q96KQ7 913-1193 limits assumed): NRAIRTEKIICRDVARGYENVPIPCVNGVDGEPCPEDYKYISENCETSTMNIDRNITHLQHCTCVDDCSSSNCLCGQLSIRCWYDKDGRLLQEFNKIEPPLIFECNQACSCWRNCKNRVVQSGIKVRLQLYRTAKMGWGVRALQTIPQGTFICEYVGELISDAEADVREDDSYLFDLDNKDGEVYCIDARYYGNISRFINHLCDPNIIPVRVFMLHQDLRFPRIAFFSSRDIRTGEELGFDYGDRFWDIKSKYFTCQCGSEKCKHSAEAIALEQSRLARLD
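Chemiluminescent proximity detection of H3K9 monomethylation, read after 10 min bead incubation in the dark. Reaction: 20 nM G9a, 500 nM biotin-H3K9 peptide, 20 uM SAM cofactor, 2 h, room temperature, following 15 min enzyme-compound preincubation.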
HP1b binding inh – HTS for Inhibitors of HP1-beta Chromodomain Interactions with Methylated Histone Tails. Chromobox protein homolog 1 (Homo sapiens), P83916. AlphaScreen HP1-beta / biotin-H3K9me3 peptide binding. Potency, µM (titrated, usually from 114 µM), for the others: at the highest dose activity change, negative = inhibition, usual class: inhibitors. 0.56% of 390,000 active; note: nearly all actives have a fitted effect of over 70% in size
Target sequence (P83916 whole entry, looked up): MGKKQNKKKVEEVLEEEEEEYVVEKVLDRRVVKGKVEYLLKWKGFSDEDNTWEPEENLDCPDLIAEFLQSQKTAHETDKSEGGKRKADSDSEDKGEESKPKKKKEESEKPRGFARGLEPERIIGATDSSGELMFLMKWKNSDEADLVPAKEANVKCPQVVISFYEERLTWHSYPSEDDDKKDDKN
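HP1-beta protein (50 nM final) preincubated 30 min at room temperature with biotinylated H3(1-18)K9me3 peptide (50 nM) in PBS pH 7.4, 0.01% Tween-20, then compound added for 30 min. AlphaScreen streptavidin donor/nickel chelate acceptor beads (10 ug/mL final), 30 min dark, luminescence read.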
Active calls of the source: *; [ ] = another dose, or the depositor's remark. In the library only some 10% were active in any assay of this set; here they are far more common. Calls come from the whole dose curve; as a rule, active = well fitted curve in the direction sought with a large enough effect; inconclusive = small, poorly fitted or top-dose-only effect, or another doubt; inactive = no such curve, though single readings can be large; an effect the other way counts as inactive or inconclusive. Potency is the fitted concentration of half-maximal effect.

Screening Cc1ccc(-c2cc(C(=O)Nc3ccc(S(=O)(=O)Nc4nc(C)cc(C)n4)cc3)c3ccccc3n2)cc1 returned BAZ2B inh inconclusive, GLS inhibitor 0.9%, JMJD2A Tudor -18.5%, G9a inh 50.1µM* and HP1b binding inh inconclusive.
Screening CCOc1ccc(NS(=O)(=O)c2ccc(NC(=O)N3CCCC3)cc2)cc1 returned BAZ2B inh 3.7%, GLS inhibitor 11.4%, JMJD2A Tudor -0.3%, G9a inh 8.6%[59 µM] and HP1b binding inh 15.6%[57 µM].
`O=C(Nc1cccc(C(F)(F)F)c1)c1cc2ncc(Br)cn2n1` gave BAZ2B inh inconclusive, GLS inhibitor -25.3%, JMJD2A Tudor -16.9%, G9a inh 0.8%[59 µM] and HP1b binding inh 19.0%.
Screening Cc1sc2nc(C3CC3)nc(N3CCN(C(=O)c4ccc(F)cc4)CC3)c2c1C returned BAZ2B inh inconclusive, GLS inhibitor -2.3%, JMJD2A Tudor -33.8%, G9a inh 44.7µM* and HP1b binding inh 8.0%.
Cc1nc(SCc2ccc([N+](=O)[O-])cc2)n[nH]1 was read as BAZ2B inh 4.4%, GLS inhibitor 6.8%, JMJD2A Tudor 1.4%, G9a inh -8.8%[0.501 µM] and HP1b binding inh 13.1%.
For CCCCOc1ccc(C(=O)N2CCN(CCc3ccncc3)CC2)cc1 the results were BAZ2B inh inconclusive, GLS inhibitor -11.2%, JMJD2A Tudor -15.6%, G9a inh -4.1%[59 µM] and HP1b binding inh 41.6%.
COCCCn1c(=O)/c(=C\c2cccc(OC)c2OC)s/c1=C(/C#N)C(=O)Nc1ccc(C(=O)O)cc1 was read as BAZ2B inh 44.7µM*, GLS inhibitor -1.5%, JMJD2A Tudor -8.8%[11.4 µM], G9a inh -20.6%[59 µM] and HP1b binding inh 6.4%.
CCNc1nnc(CSc2nc3ccccc3s2)s1 was read as BAZ2B inh -3.9%, GLS inhibitor -5.9%, JMJD2A Tudor -20.6%[57.1 µM], G9a inh 4.47µM* and HP1b binding inh 55.8%.
`C#CCOCCOCCOCCNc1nc(N2CCN(C(=O)C([C@@H](C)CC)n3cc(C(N)CO)nn3)CC2)nc(N2CCN(C(=O)[C@H](CCC(=O)O)n3cc(C(N)[C@H](C)CC)nn3)CC2)n1` (some centres undefined) gave BAZ2B inh 35.5µM* and G9a inh inconclusive.
`O=C(Nc1ccc2c(c1)OCO2)c1csc([C@H]2C[C@H](O)[C@@H](CO)O2)n1` gave GLS inhibitor -0.9%.
COc1ccccc1OCC(=O)Nc1ccc(N2CCCCC2)cc1 was read as BAZ2B inh inconclusive, GLS inhibitor 59.7%, JMJD2A Tudor inconclusive, G9a inh 22.4µM* and HP1b binding inh -6.1%.
For O=C1NC(=Nc2ccccc2)S/C1=C\c1ccccc1 the results were BAZ2B inh -31.9%, GLS inhibitor -6.5%, JMJD2A Tudor -16.4%, G9a inh -1.9%[0.501 µM] and HP1b binding inh 48.0%.
CCOC(=O)C1CCN(Cc2ccc(N(C)C)cc2)CC1 was read as BAZ2B inh 44.7µM*, GLS inhibitor 31.1%, JMJD2A Tudor 3.55µM*, G9a inh inconclusive and HP1b binding inh inconclusive.
Screening Cc1ccccc1N/C(=C(/C(Cl)=C(Cl)Cl)[N+](=O)[O-])n1nnc2ccccc21 returned BAZ2B inh 50.1µM*, GLS inhibitor 15.4%, JMJD2A Tudor inconclusive, G9a inh 10µM* and HP1b binding inh -5.5%.
For Oc1ccc2ccccc2c1CNc1ccc(Br)cc1 the results were BAZ2B inh 39.8µM*, GLS inhibitor 18.0%, JMJD2A Tudor inconclusive, G9a inh 5.01µM* and HP1b binding inh -14.9%.
`CC1(C(=O)NNC(=O)c2ccc(=O)oc2)CC1Br` (centres undefined) gave BAZ2B inh -0.7%, GLS inhibitor 22.4%, JMJD2A Tudor -24.6%, G9a inh 50.1µM* and HP1b binding inh 2.4%.
CCOC(=O)C1CCN(CC(=O)N2C(C)CCCC2C)CC1 (centres undefined) was read as BAZ2B inh 50.1µM*, GLS inhibitor -5.8%, JMJD2A Tudor 5.01µM*, G9a inh 8.91µM* and HP1b binding inh 44.7µM*.
For O=C(COC(=O)c1ccc(Br)o1)Nc1nc2ccccc2s1 the results were BAZ2B inh -6.0%, GLS inhibitor 22.6%, JMJD2A Tudor -26.9%, G9a inh -36.5%[59 µM] and HP1b binding inh inconclusive.
Cn1cccc1C(=O)N1CCC2(CCCN(c3ccccc3)C2)CC1 was read as G9a inh 1.1%[12.7 µM].
`CCOC(=O)C(=NC1CCS(=O)(=O)C1)NNc1ccc(Br)cc1` (centres undefined) gave BAZ2B inh inconclusive, GLS inhibitor -2.4%, JMJD2A Tudor inconclusive, G9a inh 10µM* and HP1b binding inh 13.6%.
For NC1=CC(=O)C(=O)c2ccccc21 the results were GLS inhibitor 3.0%, JMJD2A Tudor -17.1% and HP1b binding inh -1.5%.
`O=C(c1ccccc1)c1ccc(Oc2ccc([N+](=O)[O-])cc2[N+](=O)[O-])cc1` gave GLS inhibitor -9.7%, JMJD2A Tudor 7.08µM* and HP1b binding inh inconclusive.
Screening O=c1[nH]c(=S)[nH]c2c1C(c1ccc(Br)cc1)c1c([nH]c(=S)[nH]c1=O)O2 returned BAZ2B inh 22.4µM*, GLS inhibitor inconclusive, JMJD2A Tudor inconclusive, G9a inh 1.58µM* and HP1b binding inh 31.6µM*.
COc1ccc(C2CC(=O)c3cc(-c4nc(-c5cccc(Cl)c5)cs4)c(=O)[nH]c3C2)cc1OC (centres undefined) was read as BAZ2B inh -0.6%, GLS inhibitor -5.4%, JMJD2A Tudor -13.0%, G9a inh 24.3%[59 µM] and HP1b binding inh 55.4%.
For Cc1cccc(Oc2ncnc(N)c2[N+](=O)[O-])c1C the results were BAZ2B inh 12.0%, GLS inhibitor 1.4%, JMJD2A Tudor -2.1%, G9a inh 11.7% and HP1b binding inh 31.1%.
Screening Cc1nc2sc(C(c3ccco3)N3CCC(C)CC3)c(O)n2n1 (centres undefined) returned BAZ2B inh -2.1%, GLS inhibitor -1.4%, JMJD2A Tudor -11.1%, G9a inh inconclusive and HP1b binding inh 34.8%.
`C/C=C/c1ccc(OCCNCc2ccccc2)c(OC)c1` gave BAZ2B inh 56.2µM*, GLS inhibitor 9.9%, JMJD2A Tudor -17.9%, G9a inh inconclusive and HP1b binding inh inconclusive.
For COc1ccc(NC(=O)COC(=O)CCc2ccccc2)c(OC)c1 the results were BAZ2B inh 4.9%, GLS inhibitor 1.6%, JMJD2A Tudor -9.8%, G9a inh 27.7% and HP1b binding inh 1.7%.
